Data from PubChem BioAssay AID602254 (Broad Institute, 2012).
In all, about 1,000 compounds went through this assay and fewer than 10 were called active.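 The calls were made as follows: active = fitted half-maximal concentration no higher than twice the top valid tested dose, with signal falling; inconclusive = flat curve with 30 to 70% inhibition, or poor fit; inactive = the rest.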 A selection follows. Potency and affinity values are given separately.

target: Golgi-associated PDZ and coiled-coil motif-containing protein (Homo sapiens) (UniProt Q9HD26); experiment: CAL PDZ domain peptide-binding inhibitors, dose response, biochemical, fluorescence polarization, untagged CAL PDZ, cherry-pick, set 2 (AID 602254); settings: Purified CAL PDZ, TMR peptide fluorescence polarization; series mostly up to 60 µM;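 also: more negative means stronger blocking of peptide binding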

outcome, inactive:
C=CCNC(=S)NNC(=O)c1ccc(C)c(Cl)c1
Cc1ccc(S(=O)(=O)c2nc(NN(C)C)sc2Cl)cc1
CC(=O)c1cccc(CN2CCN(CC=C(C)C)C(CCO)C2)c1 (stereo unspecified)
CC1CCN(C(=O)CNC(=O)c2ccc(Cl)cc2Cl)CC1
CCn1nnc(NC(=O)Cc2ccc(Cl)cc2)n1
O=C(Nc1cccc(-n2cnnn2)c1)c1ccc(OC(F)(F)F)cc1
O=C(c1cc(COc2ccccc2)on1)N1CCCC(CN2CCOCC2)C1 (stereo unspecified)
CC(C)(C)n1ncc2c(=O)n(Cc3ccc(Cl)c(Cl)c3)cnc21
CSc1ccccc1OCc1cc(C(=O)N2CCN(c3ccccc3)CC2C)no1 (stereo unspecified)
COc1cc(C(=O)NNC(=O)c2ccc3c(c2)OCCO3)cc(OC)c1OC
COc1cc(S(=O)(=O)Nc2ccc(C(=O)NCC(=O)O)cc2)ccc1NC(C)=O
O=C(N/N=C/c1cccnc1)c1[nH]ncc1Br
CCOC(=O)c1ccc(NC(=O)C2CCCO2)cc1 (stereo unspecified)
CC(=O)c1cccc(NC(=O)CCNC(=O)c2cccc(C)c2)c1
COc1cc(OC)c(C(=O)NCc2ccc3c(c2)OCO3)cc1OC
CC1CC(C)CN(C(=O)CCn2c(=O)oc3ccccc32)C1 (stereo unspecified)
Cc1ccc(CNS(=O)(=O)c2ccc(C(F)(F)F)cc2)n1C
Cc1ccc2nc(N3CCN(Cc4nnnn4C4CCCC4)CC3)c(C#N)cc2c1
Cc1ccc(Cn2c(=O)n(CCC(=O)NCc3ccc4c(c3)OCO4)c(=O)c3ccccc32)cc1
Cc1ccc2c(c1)N(CC(=O)Nc1ccccc1F)C(=O)CO2
CC(C)(C)OC(=O)N1CCC(NC(=O)c2[nH]cnc2C(=O)Nc2cccc(Cl)c2)CC1
COC(=O)c1ccc(OCC(O)CN2CCc3cc(OC)c(OC)cc3C2c2ccccc2)cc1 (stereo unspecified)
COc1ccccc1OCC(O)Cn1nc(C)cc1C (stereo unspecified)
O=C(O)c1ccccc1CSc1nnnn1-c1ccccc1
CC(C)c1ccc(NC2CCCN(C(=O)c3ccnn3C)C2)cc1 (stereo unspecified)
c1ccc(-c2ccccc2OCCOCCN2CCc3ccccc3C2)cc1
CCOc1ccccc1C(=O)NCC(=O)OCc1csc(CC(=O)Nc2ccc(C)cc2)n1
CCCn1nnc(NC(=O)c2ccc3c(c2)OCO3)n1
CC(=O)n1nc(-c2ccccc2)nc1NCc1cccs1
C/C(=N\OC(=O)c1cccc(C(F)(F)F)c1)c1sc(-c2ccccc2)nc1C
COc1ccccc1-c1c(C)nn2c(N)c(-c3ccccc3)cnc12
CC(=O)c1ccc(OCc2cc(C(=O)NCCc3ccc(Cl)cc3)no2)cc1
Cc1c(C(=O)N2CCCCC2)c(S(=O)(=O)NCc2ccc(Cl)cc2)c(C)n1C
O=C(c1ccc(S(=O)(=O)NCC2CCCO2)cc1)N1CCN(c2ccccc2)CC1 (stereo unspecified)
O=C(Nc1cccc(C(=O)N2CCCCC2)c1)C1CC1
CCCN(CC(=O)Nc1ccccc1C)C(=O)CCCc1c[nH]c2ccccc12
O=C(COC(=O)Cc1c(F)cccc1Cl)NC(=O)c1ccccc1
Cc1ccccc1C(=O)NN1CCOCC1
COc1ccc(CN(C)C(=O)CNC(=O)CNC(=O)c2ccc(Cl)cc2Cl)cc1F
Cc1ccc(NC(=O)c2c(-c3ccccc3)noc2C)nc1
Cc1[nH]c2c(C(=O)N3CCCC(CCC(=O)NCc4ccccc4F)C3)cccc2c1C (stereo unspecified)
Cc1ccc(C(C)C)cc1OCCn1cncn1
COCC(C)N1CCC(Oc2cccc(C(=O)NCCc3ccccc3)c2)CC1 (stereo unspecified)
CC(=O)Nc1sc2c(c1C(N)=O)CCC2
CCOc1ccc(NC(=O)CN(C)S(=O)(=O)c2cccs2)cc1
CCCCCN1CSC(=S)N(Cc2ccccc2)C1
COc1ccc(/C=N/NC(=O)CNC(=O)c2ccncc2)cc1OC
O=C(Nc1ccccc1Cl)N1CCN(c2ccc3nnc(-c4ccccc4)n3n2)CC1
CC(=O)Nc1ccc(-c2cc(NC(C)=O)n(-c3ccccc3)n2)cc1
FC(F)(F)c1ccccc1NC(=S)N1CCCC1
COc1ccc(S(=O)(=O)N(C(C)=O)c2ccc3oc(=O)sc3c2)cc1
CCN(c1ccccc1)S(=O)(=O)c1ccc(C(=O)N2CCN(c3ccccc3)CC2)cc1
Cc1cc(C)c(C#N)c(Nc2cccc(C)c2C)n1
COc1ccc(Br)cc1CNc1ccc2[nH]c(=O)[nH]c2c1
Cc1ccc(OCC(=O)N2CCN(C(=O)c3cccs3)CC2)cc1
O=S(=O)(c1ccccc1)N(CC(O)COc1ccccc1)c1ccccc1 (stereo unspecified)
COc1ccccc1N(CC(=O)N1CCN(c2ccccc2)CC1)S(=O)(=O)c1ccc(C)cc1
CC(C)=C1C(=O)NN(c2cccc(Cl)c2)C1=O
Cc1cc(Br)ccc1NC(=O)CN1CCN(c2ccccn2)CC1
O=C(c1ccc(-c2ccccc2)cc1)N1CCN(c2ccccn2)CC1
COCC(=O)N1CCC(Oc2ccc(C(=O)NCc3cnc(C)cn3)cc2)CC1
Cc1ccc(S(=O)(=O)N(C)C)cc1NC(=S)N1CCc2ccccc21
C/C(CC(=O)Nc1ccc2c(c1)OCCO2)=N\NC(=O)COc1ccc(Cl)c(C)c1
COc1ccc(C(=O)NCC(=O)NCc2ccncc2)cc1
Cn1nc(C(=O)Nc2nc(-c3ccccn3)cs2)c2ccccc2c1=O
Cc1ccsc1C(=O)NNC(=O)c1cccc(S(=O)(=O)N2CCCC2)c1
COc1ccc(OCC(=O)Nc2ccccc2C(=O)N2CCOCC2)cc1
Cc1ccc(C(=O)Nc2cccc(C(=O)N3CCOCC3)c2)cc1Cl
O=C(Nc1ccccc1C(=O)O)c1cccc(N2C(=O)c3ccccc3C2=O)c1
Cc1cccc(OCCCn2c(CO)nc3ccccc32)c1
O=c1[nH]c2ccccc2cc1CN(CC1CCCO1)S(=O)(=O)c1ccccc1 (stereo unspecified)
